Experimental data as given in PubChem BioAssay (NCI).
The panel holds about 79,000 compounds, 15% with a hit somewhere; the sample as a whole holds those more often. No stated cut-off is given here; in the data, active means growth inhibition above about 70%; inactive means the rest.

Key:
[1] = NCI Yeast Anticancer Drug Screen. Data for the rad50 strain (AID 155);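 further: 0% = growth of vehicle-only cultures of the same strain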; settings: S. cerevisiae rad50 strain growth inhibition; at 50.0 µM; active compounds read high
Outline: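 Cells are treated with compound, grown, and their growth is then scored against vehicle-only cultures of the same repair-deficient yeast strain.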

[2] = NCI Yeast Anticancer Drug Screen. Data for the mec2-1 strain (AID 157); settings: S. cerevisiae mec2-1 strain, at 50.0 µM, active compounds read high
Outline: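 Test agents were screened against the mec2-1 yeast strain, with defined DNA repair or cell cycle alteration. Growth was scored as inhibition against vehicle-only controls.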

[3] = NCI Yeast Anticancer Drug Screen. Data for the sgs1 mgt1 strain (AID 161);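 further: 0% = growth of cultures given vehicle only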; settings: S. cerevisiae sgs1 mgt1 strain, at 50.0 µM, active compounds read high
Outline: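 Inhibition of yeast growth, normalised to vehicle-treated controls, is reported for a strain bearing genetic alterations in DNA damage repair.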

[4] = NCI Yeast Anticancer Drug Screen. Data for the cln2 rad14 strain (AID 165);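 further: 0% = growth equal to vehicle treated cultures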; settings: S. cerevisiae cln2 rad14 strain, at 50.0 µM, active compounds read high
Outline: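 Growth of compound-exposed yeast (cln2 rad14 genotype) measured and expressed as inhibition relative to vehicle.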

[5] = NCI Yeast Anticancer Drug Screen. Data for the bub3 strain (AID 167); settings: S. cerevisiae bub3 mutant strain, at 50.0 µM, active compounds read high
Outline: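 Part of a panel of yeast mutants defective in DNA damage repair or cell cycle regulation. Each strain is grown with compound, and inhibition is calculated relative to solvent-treated cultures.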

[6] = NCI Yeast Anticancer Drug Screen. Data for the mlh1 rad18 strain (AID 175); settings: S. cerevisiae mlh1 rad18 strain growth inhibition; at 50.0 µM; active compounds read high
Outline: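 In this whole-cell yeast screen, a strain with altered DNA damage repair is challenged with compound, and its growth is measured against matched vehicle-treated controls.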

Measured: growth inhibition

O=[N+]([O-])c1ccc(N/N=C2/C(=C/c3cccc4ccccc34)CCc3ccccc32)c([N+](=O)[O-])c1
inactive: [1] -13.6% | [2] -16.3% | [3] -20.8% | [4] -32.5% | [5] 37.5% | [6] -19.6%

CC12CCCCC1C(C(C)(C)OC(=O)c1ccc([N+](=O)[O-])cc1)CC2 (stereo not given)
inactive: [1] 15% | [2] 8.2% | [3] 17.4% | [4] -8.85% | [5] 12.6% | [6] 21.1%

CC1(C)C2CC3C(CCC4C(=O)OC(=O)C43)C1C2 (stereo not given)
inactive: [1] -1.2% | [2] 10.2% | [3] -3.8% | [4] -5.3% | [5] -4.3% | [6] -2.35%

Cn1cnc([N+](=O)[O-])c1Sc1nc2ccccc2[nH]1
inactive: [1] -16.4% | [2] -10.3% | [3] -12.2% | [4] 3.65% | [5] -30.6% | [6] -19.1%

O=C(c1ccc(O)c(C(=O)O)c1)c1ccc(O)c(C(=O)O)c1
inactive: [1] 10.9% | [2] -13.9% | [3] -5.3% | [4] -0.7% | [5] -19.9% | [6] -2.85%

NC(=O)C(=O)c1ccccc1
inactive: [1] -6.65% | [2] -27.1% | [3] -2% | [4] -3% | [5] -19.6% | [6] -19.7%

Cc1cc2c(cc1Cl)SC(NNC(=O)c1ccccc1)=NS2(=O)=O
inactive: [1] -44.9% | [2] -31.7% | [3] -43.8% | [4] -42.2% | [5] -31.1% | [6] -38.2%

CCCC(=O)NC(C)(C)C
inactive: [1] 8.8% | [2] -5.3% | [3] -33.9% | [4] 2.9% | [5] 6.2% | [6] -21%

CCOC(=O)C1C(=O)CC(O)(c2ccccc2)C(C(=O)OCC)C1c1ccc(OC)cc1 (stereo not given)
inactive: [1] -17.9% | [2] -13.2% | [3] -6.65% | [4] -31.1% | [5] 6.95% | [6] -3.7%

O=C1NCCCC1O (stereo not given)
inactive: [1] 0.5% | [2] -16.5% | [3] 8% | [4] 5.35% | [5] -6.1% | [6] -2.9%

CC1(C)CC2CC(CC(C)(C)C2=O)C1=O
inactive: [1] -8.65% | [2] -11% | [3] -0.7% | [4] 5.05% | [5] 7.9% | [6] -1.75%

CCOc1ccccc1N1C(=O)C(=O)C(c2nc3ccccc3o2)C(=O)C1=O
inactive: [1] -8.75% | [2] 4.3% | [3] -8.4% | [4] -15.9% | [5] 2.55% | [6] -3.2%

CCc1c(N)nc(=O)[nH]c1C(=O)O
inactive: [1] -4.9% | [2] -0.2% | [3] 10.1% | [4] -26.3% | [5] -26% | [6] -16.6%

CCOc1ccc2ccccc2c1N
inactive: [1] 44% | [2] 15.4% | [3] 24.3% | [4] 4.8% | [5] 51.7% | [6] 46.7%

C/C(CCc1ccccc1)=N\Nc1ccc([N+](=O)[O-])cc1[N+](=O)[O-]
inactive: [1] -31.9% | [2] -44.6% | [3] -2.9% | [4] -17% | [5] -17.4% | [6] -19.4%

O=C(COc1ccc(Cl)cc1Cl)Nc1ccc2ccccc2c1
inactive: [1] 49.4% | [2] 46% | [3] 59.4% | [4] 18.9% | [5] 54.5% | [6] 36.7%

CCCNCCCCC(C)Nc1cc(OC)cc2cccnc12 (stereo not given)
inactive: [1] 7.1% | [2] -14.8% | [3] -15.6% | [4] -21.1% | [5] 8.2% | [6] 23.9%

NNC(=O)C(=O)NN
inactive: [1] -24% | [2] -16.4% | [3] -1.85% | [4] -27.7% | [5] -1.75% | [6] -20.6%

CC(C)C(=O)OCC1OC(n2cnc3c(=S)nc[nH]c32)C(OC(=O)C(C)C)C1OC(=O)C(C)C (stereo not given)
inactive: [1] -6.8% | [2] 2.2% | [3] 2.4% | [4] -13.4% | [5] -9.55% | [6] 2.1%

CC1(C)C2CCC(=O)C1CC2 (stereo not given)
inactive: [1] 6.75% | [2] 14.2% | [3] -22.6% | [4] 12.7% | [5] -37.4% | [6] -43.5%
